Inconclusive results are not listed. Where a call stands in place of a potency, no number is given. Active and inactive are the calls of the source. Unless noted, the call rests on the fitted dose curve; in most records, active means well fitted curve in the direction sought with a large enough effect; inconclusive means small, poorly fitted or top-dose-only effect, or another doubt; inactive means no such curve, though single readings can be large; an effect the other way counts as inactive or inconclusive.
What was measured:
[1] = Validation of Assay for Modulators of Lamin A Splicing (AID 1459; active means well fitted curve in the direction sought with a large enough effect in the signal ratio; the % refers to the signal ratio;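 further: cells exposed to compound for two days before reading; ratio rise marks activators and ratio drop marks inhibitors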)
How it was run: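 Splicing correction is reported by an EGFP-containing lamin A minigene in stably transfected S3 HeLa cells, while DsRed2 controls for viability and nonspecific signal. Cells are exposed to compounds for 48 hrs before the GFP over RFP ratio is taken.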

[2] = target: DNA repair nuclease/redox regulator APEX1 (Homo sapiens) (UniProt P27695); test: qHTS Validation Assay for Inhibitors of the Human Apurinic/apyrimidinic Endonuclease 1 (APE1) (AID 1705; further: potency means the concentration at half of the fitted maximal effect;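 on activity change, negative = inhibition: TAMRA fluorescence gain over two minutes as APE1 cuts a quenched THF abasic duplex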)
How it was run: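 Endonuclease activity of human APE1 is followed as dequenching when the enzyme incises a tetrahydrofuran abasic site in a short duplex labelled 5'-TAMRA/3'-BHQ-2 (50 nM final), after 15 min enzyme–compound preincubation at room temperature.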

[3] = Counterscreen for APE1 Inhibitors: Fluorescent Dye Displacement Validation Assay (AID 1707); further: potency means the concentration at half of the fitted maximal effect
How it was run: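 Assay buffer: Tris-HCl pH7.5 with 50mM NaCl, 2 mM MgCl2, 0.01% Tween-20. Dye 250 nM, duplex 50 nM final. Readout: decrease in ThO endpoint fluorescence, 480 nm excitation, 540 nm emission.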

[4] = target: Endonuclease 4 (Escherichia coli (strain K12)) (UniProt P0A6C1); test: Counterscreen for APE1 Inhibitors: qHTS Validation Assay for Inhibitors of Endonuclease IV (AID 1708)
How it was run: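 2 nM enzyme was preincubated with compounds for 15 min at room temperature in 50 mM Tris-HCl pH 7.5, 50 mM NaCl, 2 mM MgCl2, 1 mM DTT, 0.01% Tween-20. 50 nM THF-abasic TAMRA/BHQ-2 duplex substrate started the reaction.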

[5] = qHTS for differential inhibitors of proliferation of Plasmodium falciparum line 7G8 (AID 1815);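 further: parasite growth measured after three days of incubation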; further: potency means the concentration at half of the fitted maximal effect
[6] = qHTS for differential inhibitors of proliferation of Plasmodium falciparum line GB4 (AID 1816); details: Potency: Plasmodium falciparum GB4 proliferation inhibition;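 further: parasite growth measured after 72 h incubation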; further: potency means the concentration at half of the fitted maximal effect
[7] = qHTS for differential inhibitors of proliferation of Plasmodium falciparum line 3D7 (AID 1876); further: potency means the concentration at half of the fitted maximal effect
[8] = qHTS for differential inhibitors of proliferation of Plasmodium falciparum line D10 (AID 1877);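 further: parasites grown with compound for 72 h before DNA staining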; further: potency means the concentration at half of the fitted maximal effect
[9] = qHTS for differential inhibitors of proliferation of Plasmodium falciparum line Dd2 (AID 1882); details: Potency: Plasmodium falciparum Dd2 proliferation inhibition; further: nearly all actives have a fitted effect of over 65% in size; further: potency means the concentration at half of the fitted maximal effect;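 on activity change, negative = inhibition: compound exposure of 72 h on infected erythrocytes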
How it was run: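 SYBR Green I DNA fluorescence read-out, ex 485/em 535 nm. Signals were normalized to 0.29 uM artemisinin and DMSO wells, then corrected using vehicle-only plates flanking each stack. Parasite growth ran 72 h in erythrocytes before lysis.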

[10] = qHTS for differential inhibitors of proliferation of Plasmodium falciparum line W2 (AID 1883); details: Potency: Plasmodium falciparum W2 proliferation inhibition;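 further: parasites grown with compound for 72 h before lysis and staining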; further: potency means the concentration at half of the fitted maximal effect
[11] = qHTS for differential inhibitors of proliferation of Plasmodium falciparum line HB3 (AID 1886); details: Potency: Plasmodium falciparum HB3 proliferation inhibition;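 further: parasites grown with compound for 72 h before SYBR Green readout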; further: potency means the concentration at half of the fitted maximal effect
[12] = qHTS Assay for Modulators of Human Peripheral Myelin Protein 22 (PMP22) Expression/Activity (AID 1967; active means well fitted curve in the direction sought with a large enough effect in the signal ratio; the % refers to the signal ratio)
How it was run: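 Quantitative HTS in a mouse Schwann cell line expressing dual click beetle luciferases: Pmp22 promoter (green) and control EF-alpha promoter (red). After 24h treatment, corrected green/red signal ratio gave %Activity relative to untreated cells.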

[13] = target: Alpha-galactosidase A (Homo sapiens) (UniProt P06280); test: Counterscreen for Glucocerebrosidase Inhibitors: qHTS Assay for Human alpha-Galactosidase at pH 4.5 (AID 992)
How it was run: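 Concentration-response curves (0.7 nM to 77 uM final) were modeled with the Hill equation to give AC50. Reactions: 2 nM enzyme, 80 uM fluorogenic alpha-galactoside, pH 4.5 citric acid buffer, 20 min, room temperature.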

[14] = target: alpha-glucosidase (Oryza sativa, rice) (UniProt Q653V4); test: Counterscreen for Glucocerebrosidase Inhibitors: qHTS Assay for Rice alpha-Glucosidase at pH 5.0 (AID 997)
How it was run: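 Rice alpha-glucosidase (4 nM final) with 400 uM 4-methylumbelliferyl-alpha-D-glucopyranoside in citrate buffer pH 5.0, 20 min at room temperature, stopped at pH 10; fluorescence 365/440 nm, compounds 0.7 nM–77 uM, AC50 from Hill fits.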

[15] = target: Alpha-galactosidase (Coffea arabica) (UniProt Q42656); test: Counterscreen for Glucocerebrosidase Inhibitors: qHTS Assay for Coffee Bean alpha-Galactosidase at pH 5.9 (AID 998)
How it was run: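 Green coffee bean enzyme (2 nM final) was incubated with compounds (0.7 nM–77 uM) and 4-methylumbelliferyl alpha-D-galactopyranoside (80 uM) in citrate buffer pH 5.9, 20 min at room temperature. High-pH stop; fluorescence 365/440 nm; AC50 from Hill fits.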

[16] = Cell Viability - LYMP2-024 (AID 988); further: nearly all actives have a fitted effect of over 60% in size
How it was run: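 Human lymphoblastoid cells (2500/well) in complete medium were preincubated 5 hr at 37 C, then exposed to compounds for 24 hr at 37 C. Intracellular ATP was read by CellTiter-Glo luminescence; AC50 from Hill-equation fits of concentration-response data.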

[17] = Cell Viability - LYMP2-026 (AID 989); further: nearly all actives have a fitted effect of over 50% in size
How it was run: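 Human lymphoblastoid cells (2500/well) in complete medium were preincubated 5 hr at 37 C, then exposed to compounds for 24 hr at 37 C. Cellular ATP was read by CellTiter-Glo luminescence; AC50 from Hill-equation fits of concentration-response data.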

[18] = Cell Viability - LYMP1-002 - Assay at 24 hr (AID 993)
How it was run: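 Human lymphoblastoid LYMP1-002 cells, 2500/well in complete medium, were treated with compounds for 24 h at 37 C; intracellular ATP was read by CellTiter-Glo luminescence. AC50 values came from Hill-equation fits of qHTS concentration-response data.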

[19] = Cell Viability - LYMP1-002 - Assay at 40 hr (AID 994); further: nearly all actives have a fitted effect of over 60% in size
How it was run: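 Human lymphoblastoid cells, 2500/well in complete medium, were preincubated 5 hr at 37 C, then exposed to compounds for 40 hr at 37 C. Intracellular ATP was read by CellTiter-Glo luminescence after 30 min at room temperature; AC50 from Hill-equation fits.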

[20] = qHTS Assay for Lipid Storage Modulators (AID 1519; calls by dose curve); details: Drosophila S3 cells, BODIPY lipid droplet/cell ratio, laser cytometry, cells loaded with oleic acid
How it was run: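 Cells seeded at 5,000 per well were treated with compounds over a concentration series and loaded with oleic acid (400 uM, as added). Lipid droplet fluorescence (488 nm excitation, 500-530 nm channel) was read by laser-scanning cytometry and normalized to 20 uM Triacsin C.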

[21] = measured here: cell count channel max response
[22] = measured here: lipid channel max response

Alpha-galactosidase (Coffea arabica), sequence (Q42656 whole entry, looked up): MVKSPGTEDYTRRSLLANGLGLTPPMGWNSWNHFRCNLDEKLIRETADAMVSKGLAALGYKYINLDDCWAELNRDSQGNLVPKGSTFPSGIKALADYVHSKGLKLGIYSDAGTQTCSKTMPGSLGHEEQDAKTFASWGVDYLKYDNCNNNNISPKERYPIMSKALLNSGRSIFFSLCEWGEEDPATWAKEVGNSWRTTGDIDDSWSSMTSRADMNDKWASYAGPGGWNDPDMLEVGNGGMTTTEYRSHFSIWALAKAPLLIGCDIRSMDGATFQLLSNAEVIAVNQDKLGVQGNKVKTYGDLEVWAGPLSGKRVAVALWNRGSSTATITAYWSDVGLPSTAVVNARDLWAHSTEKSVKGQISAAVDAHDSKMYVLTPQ
DNA repair nuclease/redox regulator APEX1 (Homo sapiens), sequence (P27695 whole entry, looked up): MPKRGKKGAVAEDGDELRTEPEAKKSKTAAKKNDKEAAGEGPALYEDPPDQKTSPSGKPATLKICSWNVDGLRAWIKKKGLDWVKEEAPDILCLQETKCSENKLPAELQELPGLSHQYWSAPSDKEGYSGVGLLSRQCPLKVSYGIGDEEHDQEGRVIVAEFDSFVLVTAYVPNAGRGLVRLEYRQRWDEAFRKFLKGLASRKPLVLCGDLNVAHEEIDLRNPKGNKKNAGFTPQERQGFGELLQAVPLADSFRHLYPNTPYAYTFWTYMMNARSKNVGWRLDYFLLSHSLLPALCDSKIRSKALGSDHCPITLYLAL
Alpha-galactosidase A (Homo sapiens), sequence (P06280 whole entry, looked up): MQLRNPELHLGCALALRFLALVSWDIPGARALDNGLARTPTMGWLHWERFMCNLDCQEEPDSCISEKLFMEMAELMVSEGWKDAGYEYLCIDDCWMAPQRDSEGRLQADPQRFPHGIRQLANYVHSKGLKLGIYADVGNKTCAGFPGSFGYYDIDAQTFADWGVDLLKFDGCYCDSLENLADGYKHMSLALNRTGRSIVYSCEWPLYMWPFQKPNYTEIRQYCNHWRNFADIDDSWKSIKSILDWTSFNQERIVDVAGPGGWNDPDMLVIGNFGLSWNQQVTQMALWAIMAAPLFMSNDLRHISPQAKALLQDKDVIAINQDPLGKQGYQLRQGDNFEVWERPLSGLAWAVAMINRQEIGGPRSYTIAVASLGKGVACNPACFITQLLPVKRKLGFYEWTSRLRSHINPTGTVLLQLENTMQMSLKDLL

## NC(C(=O)O)c1cc(=O)[nH]o1 (configuration not stated)
[1]
  outcome: inactive
[2]
  Potency: inactive
[3]
  Potency: inactive
[4]
  Potency: inactive
[5]
  Potency: inactive
[6]
  Potency: inactive
[7]
  Potency: inactive
[8]
  Potency: inactive
[9]
  Potency: inactive
[10]
  Potency: inactive
[11]
  Potency: inactive
[12]
  outcome: inactive

## CN(N=O)c1cc(O)ccc1O
[13]
  outcome: inactive
[14]
  outcome: inactive
[15]
  outcome: inactive
[1]
  outcome: inactive
[2]
  Potency: 1.41 µM (active)
[3]
  Potency: 14.1 µM (active)
[4]
  Potency: inactive
[5]
  Potency: inactive
[7]
  Potency: inactive
[8]
  Potency: inactive
[9]
  Potency: inactive
[10]
  Potency: inactive
[11]
  Potency: inactive

## Ic1ccccc1CNC1C2CCN(CC2)C1C(c1ccccc1)c1ccccc1 (configuration not stated)
[1]
  outcome: inactive
[2]
  Potency: inactive
[3]
  Potency: inactive
[4]
  Potency: inactive
[5]
  Potency: 7.08 µM (active)
[6]
  Potency: 5.01 µM (active)
[7]
  Potency: 5.01 µM (active)
[8]
  Potency: 11.2 µM (active)
[9]
  Potency: 3.16 µM (active)
[10]
  Potency: 1.41 µM (active)
[11]
  Potency: 11.2 µM (active)

## N#CC(C#N)=Cc1cc(O)c(O)c(O)c1
[13]
  outcome: inactive
[14]
  outcome: inactive
[15]
  outcome: inactive
[1]
  outcome: inactive
[2]
  Potency: inactive
[3]
  Potency: inactive
[4]
  Potency: inactive
[5]
  Potency: 6.31 µM (active)
[6]
  Potency: 10 µM (active)
[7]
  Potency: 12.6 µM (active)
[8]
  Potency: 12.6 µM (active)
[10]
  Potency: 7.94 µM (active)
[11]
  Potency: 11.2 µM (active)

## CP(=O)(O)C1=CCNCC1
[13]
  outcome: inactive
[14]
  outcome: inactive
[15]
  outcome: inactive
[1]
  outcome: inactive
[2]
  Potency: inactive
[3]
  Potency: inactive
[4]
  Potency: inactive
[5]
  Potency: inactive
[6]
  Potency: inactive
[7]
  Potency: inactive
[8]
  Potency: inactive
[9]
  Potency: inactive
[10]
  Potency: inactive
[11]
  Potency: inactive

## NCC(O)c1cc(O)c(O)cc1F (configuration not stated)
[1]
  outcome: inactive
[2]
  Potency: 35.5 µM (active)
[3]
  Potency: inactive
[4]
  Potency: inactive
[6]
  Potency: inactive
[7]
  Potency: inactive
[8]
  Potency: inactive
[9]
  Potency: inactive
[11]
  Potency: inactive

## O=C1CC[C@@]2(O)C3Cc4ccc(O)c5c4C2(CCN3CC2CC2)[C@H]1O5 (some centres not stated)
[1]
  outcome: inactive
[2]
  Potency: inactive
[3]
  Potency: inactive
[4]
  Potency: inactive
[5]
  Potency: inactive
[6]
  Potency: inactive
[9]
  Potency: inactive
[10]
  Potency: 10 µM (active)
[12]
  outcome: inactive

## CO[C@H]1CC=C2CCN3CCC4=C(CC(=O)OC4)[C@]23C1
[1]
  outcome: inactive
[2]
  Potency: inactive
[3]
  Potency: inactive
[5]
  Potency: inactive
[6]
  Potency: inactive
[7]
  Potency: inactive
[8]
  Potency: inactive
[9]
  Potency: inactive
[10]
  Potency: inactive
[11]
  Potency: inactive
[12]
  outcome: inactive

## C=CCN1CC[C@]23c4c5ccc(O)c4O[C@H]2/C(=N/NC(=O)c2ccccc2)CC[C@@]3(O)[C@H]1C5
[1]
  outcome: inactive
[2]
  Potency: inactive
[3]
  Potency: inactive
[4]
  Potency: inactive
[5]
  Potency: 10 µM (active)
[6]
  Potency: 8.91 µM (active)
[7]
  Potency: 10 µM (active)
[8]
  Potency: 3.16 µM (active)
[10]
  Potency: 3.16 µM (active)
[11]
  Potency: 11.2 µM (active)
[12]
  outcome: inactive

## O=c1c2ccccc2[se]n1-c1ccccc1
[13]
  outcome: inactive
[14]
  outcome: inactive
[1]
  outcome: inactive
[2]
  Potency: inactive
[3]
  Potency: inactive
[4]
  Potency: inactive
[5]
  Potency: 14.1 µM (active)
[6]
  Potency: 14.1 µM (active)
[10]
  Potency: 17.8 µM (active)

## CC(C)(C)c1cc(C=C(C#N)C#N)cc(C(C)(C)C)c1O
[13]
  outcome: inactive
[14]
  outcome: inactive
[15]
  outcome: inactive
[2]
  Potency: inactive
[3]
  Potency: inactive
[4]
  Potency: inactive
[5]
  Potency: 1.12 µM (active)
[6]
  Potency: 0.891 µM (active)
[7]
  Potency: 0.708 µM (active)
[8]
  Potency: 1.12 µM (active)
[9]
  Potency: 0.891 µM (active)
[10]
  Potency: 0.355 µM (active)
[11]
  Potency: 1 µM (active)

## CC(N)c1cccc(Cl)c1Cl (configuration not stated)
[2]
  Potency: inactive
[3]
  Potency: inactive
[4]
  Potency: inactive
[6]
  Potency: 11.2 µM (active)
[7]
  Potency: inactive
[8]
  Potency: inactive
[10]
  Potency: 8.91 µM (active)
[11]
  Potency: inactive
[12]
  outcome: inactive

## NC(Cc1cc(O)c(O)cc1O)C(=O)O (configuration not stated)
[1]
  outcome: inactive
[2]
  Potency: 0.112 µM (active)
[3]
  Potency: 7.94 µM (active)
[6]
  Potency: inactive
[7]
  Potency: inactive
[8]
  Potency: inactive
[9]
  Potency: inactive
[10]
  Potency: inactive
[11]
  Potency: inactive

## O=C1CCO1
[16]
  Potency: inactive
[17]
  Potency: inactive
[18]
  Potency: inactive
[19]
  Potency: inactive
[20]; at 57.5 µM (top of the series)
  activity change, negative = inhibition: 5.6% (inactive)
[20]; [21]
  max response: 8.02%
[20]; [22]
  max response: 16.6%

## C=CCN1CC[C@]23c4c5ccc(O)c4O[C@@H]2/C(=N/N=C2\CC[C@@]4(O)C6Cc7ccc(O)c8c7[C@@]4(CCN6CC=C)[C@@H]2O8)CC[C@@]3(O)C1C5
[2]
  Potency: inactive
[3]
  Potency: inactive
[4]
  Potency: inactive
[5]
  Potency: 2.51 µM (active)
[6]
  Potency: 3.16 µM (active)
[7]
  Potency: 2.24 µM (active)
[8]
  Potency: 2.82 µM (active)
[9]
  Potency: 8.91 µM (active)
[10]
  Potency: 2.51 µM (active)
[11]
  Potency: 2.82 µM (active)

## C[C@@H](Cc1ccccc1)NCCC(c1ccccc1)c1ccccc1
[20]; at 25.7 µM (top of the series)
  activity change, negative = inhibition: -10.7% (inactive)
[20]; [21]
  max response: -11.9%
[20]; [22]
  max response: -23.1%

## NC(CCCCCP(=O)(O)O)C(=O)O (configuration not stated)
[20]; at 57.5 µM (top of the series)
  activity change, negative = inhibition: 0.489% (inactive)
[20]; [21]
  max response: -0.44%
[20]; [22]
  max response: -0.15%
[2]
  Potency: inactive
[3]
  Potency: inactive
[4]
  Potency: inactive
[5]
  Potency: inactive
[6]
  Potency: inactive
[7]
  Potency: inactive
[8]
  Potency: inactive
[9]
  Potency: inactive
[10]
  Potency: inactive
[11]
  Potency: inactive
[12]
  outcome: inactive
